Reference: the antibiotic and cytotoxicity screens of Wong et al. (2023)
The whole screen tested about 39,000 compounds, of which about 3,300 (8.5%) were called active. Many of the other results were omitted from the sample, so actives are more common in it than they were.

These compounds were tested on HepG2 (assay: cytotoxicity call (relative viability < 0.9)). Conditions: 10 µM.

Row | Structure (SMILES) | cytotoxicity call
1 | COc1ccc2c3c(n(c2c1)C)[C@H](CO)N(C[C@]13CCN(CC1)Cc1ccccc1F)C(=O)Nc1ccc(cc1)F | inactive
2 | [N-]=[N+]=Nc1ccccc1C[C@@]1(C(=O)NCc2ccccc2)N=C(c2ccc(OCCCO)cc2)O[C@@H]1c1ccccc1 | inactive
3 | C[C@@H]1CN([C@H](C)CO)C(=O)c2cccc(NC(=O)Nc3cccc4ccccc34)c2O[C@@H]1CN(C)Cc1ccc(C(=O)Nc2ccccc2N)cc1 | inactive
4 | O=C(C[C@H]1C[C@@H]2c3cc(NC(=O)NC4CCCC4)ccc3O[C@@H]2[C@@H](CO)O1)NCc1ccc(Oc2ccccc2)cc1 | inactive
5 | Cc1noc(C)c1S(=O)(=O)N(C)C[C@H]1Oc2ccc(NC(=O)NC3CCCCC3)cc2CC(=O)N([C@H](C)CO)C[C@H]1C | inactive
6 | C[C@@H]1CCCCO[C@@H](CN(C)S(=O)(=O)c2ccc(F)cc2)[C@@H](C)CN([C@H](C)CO)C(=O)c2cc(NC(=O)NC3CCCCC3)ccc2O1 | inactive
7 | C[C@@H]1CCCCO[C@H](CN(C)C(=O)NC2CCCCC2)[C@H](C)CN([C@@H](C)CO)C(=O)c2cc(NC(=O)c3ccncc3)ccc2O1 | inactive
8 | O=c1cc(-c2ccccc2)oc2ccc(O)cc12 | inactive
9 | CN1C(=O)c2cc(NC(=O)Cc3cccs3)ccc2OC[C@@H]2O[C@@H](CC(=O)NCCCN3CCOCC3)CC[C@H]21 | inactive
10 | C[C@H](CO)N1C[C@H](C)[C@@H](CN(C)Cc2ccc(Oc3ccccc3)cc2)Oc2c(NC(=O)C3CCCCC3)cccc2C1=O | active
11 | CCN(CC)CCOC(=O)C1(C2CCCCC2)CCCCC1.Cl | inactive
12 | CC1Cc2ccccc2N1NC(=O)c1ccc(Cl)c(S(N)(=O)=O)c1 (stereo not drawn) | inactive
13 | C[C@@H]1CN([C@H](C)CO)C(=O)Cc2cc(NS(C)(=O)=O)ccc2O[C@@H]1CN(C)S(=O)(=O)c1cn(C)cn1 | inactive
14 | C[C@@H]1CN([C@@H](C)CO)C(=O)c2cccc(NC(=O)c3cnccn3)c2O[C@@H]1CN(C)S(C)(=O)=O | inactive
15 | Cl.Nc1c2c(nc3ccccc13)CCCC2 | active
16 | CC(C)NC(=O)Nc1ccc2c(c1)C(=O)N([C@@H](C)CO)C[C@@H](C)[C@H](CN(C)S(=O)(=O)c1ccccc1)O2 | inactive
17 | CCCN(C)C[C@@H]1OCCCC[C@@H](C)Oc2ccc(NS(=O)(=O)c3ccc(Cl)cc3)cc2C(=O)N([C@H](C)CO)C[C@@H]1C | inactive
18 | C=CCOC(=O)[C@@H]1[C@@H]2C=C[C@@]3(O2)[C@@H]1C(=O)N(CCCCCCO)[C@H]3C(=O)N(CC=C)Cc1ccccc1 | active
19 | C[C@@H]1CN([C@H](C)CO)C(=O)c2cc(NC(=O)Cc3ccccc3)ccc2O[C@@H](C)CCCCO[C@H]1CN(C)S(=O)(=O)c1cccs1 | inactive
20 | C[C@H]1CN([C@@H](C)CO)C(=O)c2cccc(NC(=O)C3CCOCC3)c2O[C@H]1CN(C)Cc1ccncc1 | inactive

Row | Structure (SMILES) | cytotoxicity call
21 | C[C@@H]1CCCCO[C@@H](CN(C)Cc2ccc(C(=O)Nc3ccccc3N)cc2)[C@@H](C)CN([C@H](C)CO)C(=O)c2cc(NC(=O)Nc3ccccc3)ccc2O1 | inactive
22 | Cc1ccc(S(=O)(=O)N(C)C[C@H]2Oc3c(NC(=O)C4CCOCC4)cccc3C(=O)N([C@@H](C)CO)C[C@H]2C)cc1 | inactive
23 | O=C(C[C@H]1C=C[C@@H](NS(=O)(=O)c2ccccc2F)[C@H](CO)O1)NCCCN1CCOCC1 | inactive
24 | O=C(Nc1ccc(C(F)(F)F)cc1)Nc1ccc2c(c1)[C@@H]1C[C@H](CC(=O)N3CCc4ccccc4C3)O[C@H](CO)[C@@H]1O2 | inactive
25 | Cc1ccc(S[C@]2(C(=O)NC3CC3)CC(=O)N(Cc3cc(C(F)(F)F)cc(C(F)(F)F)c3)[C@@H]2c2ccc(CO)cc2)cc1 | inactive
26 | C[C@@H]1CN([C@@H](C)CO)C(=O)c2cc(NC(=O)Cn3cnnn3)ccc2O[C@@H]1CN(C)Cc1ccc(Oc2ccccc2)cc1 | inactive
27 | O[C@@H](CCl)CN1CC[N+]2(CC1)CC[N+]1(CCN(C[C@@H](O)CCl)CC1)CC2 | inactive
28 | C[C@@H]1CN([C@@H](C)CO)C(=O)c2cc(NC(=O)c3ccccc3)ccc2O[C@@H](C)CCCCO[C@H]1CN(C)C(=O)Nc1cccc2ccccc12 | active
29 | C[C@H](CO)N1C[C@H](C)[C@H](CN(C)Cc2ccncc2)Oc2ccc(NC(=O)Nc3ccc(C(F)(F)F)cc3)cc2CC1=O | active
30 | C[C@H]1CCCCO[C@H](CN(C)Cc2ccc(C(=O)O)cc2)[C@@H](C)CN([C@@H](C)CO)C(=O)c2cc(NC(=O)Nc3ccc(C(F)(F)F)cc3)ccc2O1 | inactive
31 | CN1[C@@H]2Cn3c(ccc(-c4ccccc4)c3=O)[C@H]1[C@@H](C(=O)NCCCN1CCOCC1)[C@@H]2CO | inactive
32 | O=C(C[C@H]1CC[C@@H]2[C@H](COC[C@@H](O)CN2Cc2cccc(C(F)(F)F)c2)O1)NCCc1ccncc1 | active
33 | CCCN(CCC)c1cc(N2CCCC2)c2ccccc2c1 | active
34 | COc1ccc2c3c([nH]c2c1)[C@@H](CO)N(C[C@]13CCN(CC1)Cc1ccc(cc1)F)C(=O)Nc1ccc(cc1)F | active
35 | CCC(=O)N1CCN(c2ccc(-n3c(=O)ccc4cnc5ccc(-c6cnc7ccccc7c6)cc5c43)cc2C(F)(F)F)CC1 | active
36 | C[C@H](CO)N1C[C@H](C)[C@@H](CN(C)Cc2ccc(C(=O)O)cc2)Oc2c(NC(=O)Nc3ccc(C(F)(F)F)cc3)cccc2C1=O | inactive
37 | Oc1ccc(C=Cc2cc(O)cc(O)c2)cc1 | inactive
38 | C[C@H](CO)N1C[C@H](C)[C@H](CN(C)Cc2ccc3c(c2)OCO3)OCCCC[C@H](C)Oc2ccc(NS(=O)(=O)c3ccccc3)cc2C1=O | inactive
39 | C[C@@H]1CCCCO[C@H](CN(C)S(=O)(=O)c2ccccc2)[C@@H](C)CN([C@@H](C)CO)C(=O)c2cc(NC(=O)Nc3ccc(F)cc3)ccc2O1 | inactive
40 | C[C@@H]1CCCCO[C@H](CN(C)S(=O)(=O)c2ccc(Cl)cc2)[C@@H](C)CN([C@H](C)CO)C(=O)c2cc(NC(=O)Nc3ccc(C(F)(F)F)cc3)ccc2O1 | active

Row | Structure (SMILES) | cytotoxicity call
41 | C[C@H](CO)N1C[C@H](C)[C@H](CN(C)S(=O)(=O)c2cccs2)OCCCC[C@H](C)Oc2ccc(NS(=O)(=O)c3ccc(Cl)cc3)cc2C1=O | inactive
42 | COc1ccc2c(c1)c(CC(=O)O)c(C)n2C(=O)c1ccc(Cl)cc1 | inactive
43 | CC(C=CC=C(C)C=CC1=C(C)C(=O)CCC1(C)C)=CC=CC=C(C)C=CC=C(C)C=CC1=C(C)C(=O)CCC1(C)C [CANTHAXANTHIN (euglenanone) ] | inactive
44 | O=C(C[C@@H]1CC[C@H]2[C@@H](COC[C@@H](O)CN2C(=O)c2ccc(F)cc2)O1)NCCCN1CCOCC1 | inactive
45 | COc1ccc(NC(=O)Nc2ccc3c(c2)C(=O)N([C@H](C)CO)C[C@H](C)[C@H](CN(C)Cc2ccc(C(F)(F)F)cc2)O3)cc1 | inactive
46 | COc1ccc(S(=O)(=O)Nc2ccc3c(c2)CC(=O)N([C@@H](C)CO)C[C@H](C)[C@H](CN(C)S(C)(=O)=O)O3)cc1 | inactive
47 | COc1ccc2c(c1OC)C(=O)OC2C1c2c(cc3c(c2OC)OCO3)CCN1C.Cl (stereo not drawn) | active
48 | C[C@H]1CCCCO[C@@H](CN(C)C(=O)Nc2cccc3ccccc23)[C@@H](C)CN([C@@H](C)CO)C(=O)c2cc(NC(=O)c3ccncc3)ccc2O1 | inactive
49 | CN1CCN(C(=O)C[C@@H]2CC[C@H]3[C@@H](COC[C@H](O)CN3C(=O)C3CCOCC3)O2)CC1 | inactive
50 | COc1ccc2c3c(n(c2c1)C)[C@H](CO)N(C[C@]13CN(CC2CCOCC2)C1)C(=O)c1ccc(cc1)F | inactive
51 | COc1ccc(S(=O)(=O)N(C)C[C@H]2OCCCC[C@H](C)Oc3ccc(NC(=O)Nc4ccccc4)cc3C(=O)N([C@@H](C)CO)C[C@H]2C)cc1 | inactive
52 | C[C@H](CO)N1C[C@H](C)[C@H](CN(C)C(=O)Nc2cccc3ccccc23)Oc2c(NC(=O)c3nc4ccccc4s3)cccc2C1=O | inactive
53 | C[C@@H]1CCCCO[C@@H](CN(C)C(=O)Nc2ccc(C(F)(F)F)cc2)[C@H](C)CN([C@@H](C)CO)C(=O)c2cc(NS(=O)(=O)c3ccc(Cl)cc3)ccc2O1 | inactive
54 | Cc1noc(C)c1NC(=O)Nc1ccc2c(c1)C(=O)N([C@H](C)CO)C[C@H](C)[C@@H](CN(C)Cc1ccccc1)OCCCC[C@H](C)O2 | inactive
55 | C[C@H](CO)N1C[C@H](C)[C@H](CN(C)CC2CCCCC2)OCCCC[C@H](C)Oc2ccc(NC(=O)CCCN(C)C)cc2C1=O | inactive
56 | Cc1noc(C)c1NC(=O)N(C)C[C@@H]1Oc2ccc(NC(=O)c3ccncc3)cc2C(=O)N([C@@H](C)CO)C[C@H]1C | inactive
57 | COCC(=O)N1[C@H](C(=O)NCc2ccccc2)[C@@H](CO)[C@@H]2Cn3c(cccc3=O)[C@@H]21 | inactive
58 | Cc1noc(C)c1S(=O)(=O)Nc1ccc2c(c1)C(=O)N([C@H](C)CO)C[C@H](C)[C@@H](CN(C)Cc1ccc(Cl)c(Cl)c1)OCCCC[C@@H](C)O2 | inactive
59 | CCOC(=O)c1ccc(N2NC(=O)/C(=C/c3ccc([N+](=O)[O-])o3)C2=O)cc1 | inactive
60 | C[C@H](CO)N1C[C@H](C)[C@@H](CN(C)CC2CCOCC2)Oc2cc(-c3cccnc3)ccc2S1(=O)=O | inactive
